Drawing on PubChem BioAssay AID2099 (Broad Institute, 2009), this text covers inhibition for 58 molecules.

Screen size: about 330,000 compounds; about 230 (0.07%) were called active.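 How the source made its calls: active means more than half of a compound's replicate wells show inhibition beyond 50%, single wells judged on their own value; inconclusive means some, but no more than half, of replicates pass 50% inhibition; inactive means no replicate passes 50% inhibition.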 What follows is part of a selection rich in actives, with near analogues and random picks from the rest.

By inhibition is commonly meant the relative decrease from the control value, in per cent.

Lysine-specific demethylase 4C (Homo sapiens), sequence (Q9H3R0 1-420 limits assumed): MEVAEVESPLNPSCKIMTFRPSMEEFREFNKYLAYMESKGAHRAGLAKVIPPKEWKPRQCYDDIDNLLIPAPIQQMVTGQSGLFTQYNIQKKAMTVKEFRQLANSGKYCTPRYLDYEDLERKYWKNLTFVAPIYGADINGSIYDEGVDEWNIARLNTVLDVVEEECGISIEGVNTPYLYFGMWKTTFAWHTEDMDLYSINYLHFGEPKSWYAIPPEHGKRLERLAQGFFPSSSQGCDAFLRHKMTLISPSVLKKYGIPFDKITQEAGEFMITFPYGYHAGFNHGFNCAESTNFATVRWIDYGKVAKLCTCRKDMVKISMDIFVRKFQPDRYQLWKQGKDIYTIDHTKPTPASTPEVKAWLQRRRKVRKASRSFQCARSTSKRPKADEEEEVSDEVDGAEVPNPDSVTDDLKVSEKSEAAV

The assay concerns the target Lysine-specific demethylase 4C (Homo sapiens) (UniProt Q9H3R0). Briefly: JMJD2C H3K9me3 demethylation blockers – biochemical, fluorescence, DELFIA europium, primary screen (AID 2099).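 Further: signal counts dimethyl H3K9 product captured on neutravidin plate; 0% = median of DMSO wells and 100% = 0.3 times that DMSO median.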 To be noted: GST-JMJD2C(1-420) H3K9me3 demethylation, at 2.35 µM, active compounds read high.
Consider `O=[N+]([O-])c1ncc(Br)cc1Nc1ccccc1`, for which the inhibition was -32.6% (inactive).
As for `CN(Cc1ccccc1)C(=O)C(=O)c1cn(CC(=O)N2CCCC2)c2ccccc12`, the figure is 11.9% (inactive).
As for `O=S(=O)(NCCc1ccccn1)c1cc(Cl)cc(Cl)c1O`, the figure is 6.23% (inactive); as for `CCOc1ccc(S(=O)(=O)N2CCC(c3ccccc3)CC2)cc1C(=O)O`, -0.18% (inactive); as for `O=C(CN1C(=O)NC2(CCCCCC2)C1=O)NCc1ccc(F)cc1`, 2.24% (inactive).
For `CCC(C(=O)Nc1ccc(C(C)C)cc1)c1ccccc1` (stereo not drawn), the inhibition was -16% (inactive).
With `Cc1nn(C)c(Cl)c1CN1CCC(Oc2ccc(C(=O)N3CCCC3)cc2)CC1` the figure was 36.3% (inactive).
With `O=C1CCC(=O)N1CCOP1(=O)COc2ccccc2OC1` the figure was 2.42% (inactive).
As for `CCOc1ccccc1NC(=O)NC1CCCCCCC1`, the figure is 3.73% (inactive).
Regarding `COc1cc2c(cc1OC)CC1(CCCCC1)N=C2`, the inhibition is 2.64% (inactive).
As for `C/C=C/C(=O)Nc1nnc(C(C)C)s1`, the figure is -0.768% (inactive); as for `COc1ccccc1CCC(=O)NNC(=O)c1ccncc1`, -2.82% (inactive).
As to `Cc1cccc(-c2noc(CCC(=O)NC3CCCC3)n2)c1`, the inhibition is 54.2% (active).
As for `CCCN(CCC)C(=O)C1c2ccccc2Oc2ccccc21`, the figure is 8.4% (inactive); as for `NS(=O)(=O)c1ccc(CNC(=S)NC(=O)c2ccco2)cc1`, 2.82% (inactive).
As for `Cc1cc(NC(=O)Nc2c[nH]c(=O)[nH]c2=O)ccc1Br`, the figure is 53.4% (active); as for `O=C(COc1ccc(Cl)cc1Cl)NCCCNC(=O)c1cnccn1`, -5.15% (inactive); as for `COc1ccc(C)cc1S(=O)(=O)Nc1cc2c3c(c1)CCC(=O)N3CCC2`, -0.171% (inactive).
For the molecule `Cc1ccc2nc(-c3ccc(NC(=O)CN(C)S(=O)(=O)c4ccccc4)cc3)sc2c1`, the inhibition was -15.6% (inactive).
With `NS(=O)(=O)c1ccc(NC(=S)NNC(=O)c2cccs2)cc1` the figure was 0.859% (inactive); with `COC(=O)C1C(=O)CC(C)(O)C(C(=O)OC)C1c1ccc2c(c1)OCO2` (stereo not drawn), -4.99% (inactive).
With `COc1cccc2cc(C(=O)NCc3ccc(C)cc3)c(=N)oc12`, the inhibition was 0.845% (inactive).
Regarding `CC(=O)Nc1ccc(NC(=O)C(C)OC(=O)C2CC(=O)N(CCc3ccccc3)C2)cc1` (stereo not drawn), the inhibition is 0.0499% (inactive).
As for `CC(=O)Nc1ccc(NC(=O)CCN2C(=O)C3CC=CCC3C2=O)cc1` (stereo not drawn), the figure is 3.08% (inactive).
With `COc1cc(CN(C)Cc2nc3cc(C(F)(F)F)ccc3c(=O)[nH]2)ccc1OC(F)F` the figure was -0.492% (inactive); with `CC(=O)NC1=NN(C(C)=O)C(C)(c2ccc(Cl)s2)S1` (stereo not drawn), -13.4% (inactive).
As to `CCN1N=C(c2ccccc2)CCC1=O`, the inhibition is 2.88% (inactive).
With `c1cc(-c2nn[nH]n2)ccc1CN1CCCCC1` the figure was 12.9% (inactive).
Regarding `O=C(NCN1CCN(CCO)CC1)c1cnccn1`, the inhibition is -26.1% (inactive).
Turning to `CCc1ccc(N2CC(O)=C(c3nc4ccccc4c(=O)[nH]3)C2=N)cc1`, the inhibition was -0.372% (inactive).
As for `CCOc1cc(CN2CCCC(CO)(Cc3ccc(F)cc3F)C2)ccc1OC` (stereo not drawn), the figure is -2.58% (inactive); as for `O=C(c1cc2ccccc2s1)N1CCN(c2ccccn2)CC1`, -6.37% (inactive); as for `CC(C)N(Cc1nnc(-c2ccc(Cl)cc2)o1)C(=O)C1=COCCO1`, 0.031% (inactive).
With `N#Cc1c(N2CCCCC2)nc(N)c2c(N)nc(SCC(=O)O)cc12` the figure was 65.6% (active).
Turning to `O=C(Nc1ccc(S(=O)(=O)Nc2ccccn2)cc1)c1ccccc1`, the inhibition was -2.52% (inactive).
Regarding `C=CCSc1nc(Cc2ccc(Cl)cc2)nc2ccccc12`, the inhibition was -13.3% (inactive).
With `CC1CN(C(=O)COC(=O)c2cccc(NS(=O)(=O)c3ccccc3)c2)CC(C)O1` (stereo not drawn) the figure was -11.9% (inactive); with `O=C(O)C1CCN1C1CCCCC1` (stereo not drawn), -9.8% (inactive).
With `CCN1CCC2(CC1)N=C(c1ccc(F)cc1)C(=S)N2C(=O)c1ccc(C)cc1` the figure was -5.72% (inactive).
Turning to `COc1ccc(C2(CNC(=O)Cc3ccc(OC)c(OC)c3)CCCC2)cc1`, the inhibition was -23.7% (inactive).
With `Cc1ccc(-n2c(CNc3ccc(F)cc3)nnc2SCC(=O)N2CCOCC2)cc1` the figure was 0.71% (inactive); with `CN(C(=O)c1ccccn1)c1nnc(-c2ccccn2)s1`, 58.4% (active); with `CCC(c1nnc(SCC(=O)NNC(=O)c2ccccc2)n1Cc1ccccc1)N(C)C` (stereo not drawn), 24.1% (inactive).
With `CCCCn1c(N)c(N(CC(C)C)C(=O)c2cccc(S(=O)(=O)N3CCN(C(C)=O)CC3)c2)c(=O)[nH]c1=O`, the inhibition was -1.72% (inactive).
`COCCCn1c(SCC(=O)Nc2oc(C)c3c(C)n[nH]c(=O)c23)nc2sc3c(c2c1=O)CCC3`: the inhibition was -6.89% (inactive).
As for `COc1ccc(-c2nc3n(c(=O)c2C#N)CCS3)c(OC)c1`, the figure is -2.02% (inactive); as for `CCc1ccc(-c2nnn(Cc3nn[nH]n3)n2)cc1`, 57.7% (active).
As for `O=c1ccc2c(-c3ccccc3S(=O)(=O)O)c3ccc(O)c(O)c3oc-2c1O`, the figure is 79.5% (active); as for `CCCCn1c(N)c(N(CC(C)C)C(=O)c2cccc(S(=O)(=O)N3CC(C)OC(C)C3)c2)c(=O)[nH]c1=O` (stereo not drawn), -2.81% (inactive); as for `CN(/C(=N/S(=O)(=O)c1cccs1)c1ccccc1)c1ccc(O)cc1`, -2.26% (inactive).
With `COc1cccc(-c2nnc(N(C)C(=O)c3ccno3)s2)c1` the figure was -39.9% (inactive); with `Cc1ccc(NC(=O)Nc2ccccc2)c(Br)c1`, 14.6% (inactive); with `CCCCn1c(N)c(N(CC)C(=O)/C=C/c2ccco2)c(=O)[nH]c1=O`, -4.8% (inactive).
Consider `CCCCN1CCNC1=S`, for which the inhibition is 0.223% (inactive).
As for `C[C@H](C(=O)CC(=O)OC(C)(C)C)[C@H](O)c1ccc(C(F)(F)F)cc1`, the figure is 1.41% (inactive).
`O=C(CC(NS(=O)(=O)c1ccc(Cl)cc1)c1ccco1)NC1CCCC1` (stereo not drawn): the inhibition is -10.3% (inactive).
`COCc1cc(C)nc2sc3c(=O)n(-c4cccc5ccccc45)nnc3c12`: the inhibition is -7.85% (inactive).
`COc1ccc(NC(=O)C2CCC(CNc3c(N4CCCCC4)c(=O)c3=O)CC2)c(OC)c1` (stereo not drawn): the inhibition was -6.37% (inactive).
